The list is not random: actives were taken first. Their share in the collection is about 5.6%.
Six1-Eya2 inh: blocks human Six1 binding to Eya2 | AlphaScreen GST-Six1/His-Eya2 binding, biochemical; stronger effect = lower value | activity change, % (test concentration not listed) | actives 0.56% (n = 360,000) | AID 651725; in the data active = activity change below about -65%; inconclusive = mostly about -30% to -63%
Target sequence (O00167 whole entry, looked up): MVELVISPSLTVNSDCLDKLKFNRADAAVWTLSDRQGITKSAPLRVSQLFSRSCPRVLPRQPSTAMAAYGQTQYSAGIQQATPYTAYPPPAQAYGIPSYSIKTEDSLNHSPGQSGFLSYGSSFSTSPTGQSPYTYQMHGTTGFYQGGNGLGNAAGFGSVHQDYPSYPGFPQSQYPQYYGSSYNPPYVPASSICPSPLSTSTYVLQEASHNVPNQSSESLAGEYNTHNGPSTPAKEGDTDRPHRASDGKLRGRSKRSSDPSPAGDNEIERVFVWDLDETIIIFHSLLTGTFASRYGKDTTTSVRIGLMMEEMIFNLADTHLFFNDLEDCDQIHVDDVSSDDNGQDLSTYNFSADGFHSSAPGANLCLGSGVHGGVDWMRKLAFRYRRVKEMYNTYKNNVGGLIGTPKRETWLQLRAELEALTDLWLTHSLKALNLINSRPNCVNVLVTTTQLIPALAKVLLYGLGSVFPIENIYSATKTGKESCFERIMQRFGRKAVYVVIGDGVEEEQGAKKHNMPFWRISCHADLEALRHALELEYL
Target sequence (Q15475 whole entry, looked up): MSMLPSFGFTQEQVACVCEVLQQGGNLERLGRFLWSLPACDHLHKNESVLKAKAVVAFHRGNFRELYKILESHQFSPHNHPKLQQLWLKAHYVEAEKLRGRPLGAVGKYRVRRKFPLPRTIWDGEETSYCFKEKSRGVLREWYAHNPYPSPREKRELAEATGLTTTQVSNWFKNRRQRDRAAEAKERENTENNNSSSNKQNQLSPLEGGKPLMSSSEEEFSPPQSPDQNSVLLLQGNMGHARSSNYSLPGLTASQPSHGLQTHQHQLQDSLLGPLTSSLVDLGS
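GST-Six1 + His-Eya2 (5X stock: 250/500 nM); Tris pH 8.0, 300 mM NaCl, 0.05% BSA, 0.02% Tween 20; GSH donor/Ni acceptor beads; 1 h 37 °C dark; AlphaScreen readout.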
PKM2 activator: PKM2 (human) enzyme activation. P14618. purified PKM2, Kinase-Glo ATP luminescence, activation; response scale: 0% is enzyme alone, no compound. Potency, µM (highest dose often 57.5 µM), for the others: at the highest dose activation, hits mostly activators. actives 0.34% (n = 260,000); note: potency is the fitted concentration of half-maximal effect; nearly all actives have a fitted effect of over 55% in size
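Purified hPK-M2 (>95%) run at intermediate activity with 0.1 mM ADP and 0.5 mM PEP in 50 mM imidazole pH 7.2, KCl, MgCl2; 1 h room temperature. ATP formed read by Kinase-Glo luminescence; normalized to uninhibited and no-enzyme controls.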
CtBP-E1A blk: blocks the CtBP interaction with E1A. AID 651724. AlphaScreen GST-E1A/His-CtBP binding, 1536-well; stronger effect = lower value. activity change, % (no concentration beside the values). actives 0.49% (n = 340,000); in the data active = activity change below about -65%; inconclusive = mostly about -30% to -63%
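Steps: dispense buffer (Tris pH 8.0, NaCl 300 mM, TCEP 1 mM, BSA, Tween 20); add 5X protein mix (GST-E1A, His-CtBP, 125 nM each); pin 23 nL compound; 2 h at 37 °C, dark; add 5X beads (50 ug/mL); 1 h; read.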
RORgamma inh: inhibitors of mouse ROR gamma transcriptional activity; P51450; Drosophila S2 Gal4-RORgamma UAS-luciferase reporter, 20 h; Potency, µM (titrated, usually from 53.6 µM), without a hit: at the top dose activity change, negative = inhibition, hits mostly inhibitors; actives 5.4% (n = 310,000); AID 2551; note: potency is the fitted concentration of half-maximal effect; nearly all actives have a fitted effect of over 60% in size
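A Gal4/UAS one-hybrid system in insect cells: metallothionein-promoter Gal4–ROR gamma fusion plus Photinus luciferase reporter. Copper sulfate 700 uM final, 20 hr ambient incubation, luminescent detection after 10 min with reagent.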
Gal4-VP16 FLuc: inhibits Gal4-VP16 luciferase reporter, ROR gamma counter-screen | Drosophila S2 Gal4-VP16 UAS-luciferase, luminescence, 20 h | Potency, µM (titrated, usually from 53.6 µM), for inactives: at the highest dose activity, negative = inhibition, hits mostly inhibitors | actives 3.5% (n = 310,000) | AID 2546;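 note: Gal4-VP16 expression switched on by copper sulfate through the metallothionein promoter; potency is the fitted concentration of half-maximal effect; nearly all actives have a fitted effect of over 50% in size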
* = called active by the depositor; ? = inconclusive; . = no result given; [ ] = another dose, or the depositor's remark. Unless noted, calls come from the whole dose curve; as a rule, active = well fitted curve in the direction sought with a large enough effect; inconclusive = small, poorly fitted or top-dose-only effect, or another doubt; inactive = no such curve, though single readings can be large; an effect the other way counts as inactive or inconclusive. % is set by controls: 0 for no effect and ±100 for the full control effect.

SMILES	Six1-Eya2 inh	PKM2 activator	CtBP-E1A blk	RORgamma inh	Gal4-VP16 FLuc
COc1ccc2nc(-c3ccco3)c(-c3ccco3)nc2c1	-1	17%	-2	?	-29%
Fc1ccc(NC(=S)NNc2ncc(C(F)(F)F)cc2Cl)c(F)c1	-9	-13%	-1	5µM*	?
COc1ccccc1NC(=S)NC1CCCC1	8	.	.	.	.
COc1ccc(C(=O)N/N=C/c2sc3ccccc3c2O)cc1	-74*	1%	-65*	2.2µM*	4µM*
O=C(O)COc1ccc(C=C2SC(=S)N(c3ccccc3)C2=O)cc1	-15	.	-92*	.	.
CC(=O)Nc1ccc(NC(=O)CSc2nnc(-c3ccc4c(c3)OCO4)o2)cc1	2	.	8	.	.
O=c1c2ccccc2oc2ccccc12	.	.	.	-35%	-1%
Oc1c(I)cc(I)c2cccnc12	-67*	-3%	-73*	2.5µM*	4.5µM*
C=CCn1c(CSCc2ccccc2)nnc1SCC(=O)N1CCN(c2ccccc2)CC1	-9	0%	4	28µM*	?
Cc1nn(C)c(C)c1NC(=O)Nc1ccc(Cl)c(Cl)c1	0	-1%	-4	13%	8%
CCN(CC)S(=O)(=O)c1ccc(N2CCN(c3ccccc3OC)CC2)c(N)c1	-15	-1%	-11	?	22µM*
O=C(CSc1nnnn1-c1ccc(F)cc1)Nc1ccccc1F	-5	5%[11.5 µM]	5	9%	3%
CC(=O)Nc1ccc(S(=O)(=O)N2CCCN(c3nc(C)cc(C)c3C#N)CC2)cc1	3	-1%	3	-32%	13%
C=C(C)COc1ccc(-c2[nH]ncc2-c2ccccc2)c(O)c1	-2	2%	6	?	?
COc1ccc(NC(=O)c2nc[nH]c2C(=O)N2CCC(C)CC2)cc1	6	-1%	1	13µM*	?
O=C(N/N=C\c1ccc(-c2ccc([N+](=O)[O-])cc2)o1)c1ccc2c(c1)OCO2	-7	-15%	-4	-37%	?
O=[N+]([O-])c1cc(S(=O)(=O)C(F)(F)F)ccc1Sc1nc2ccccc2s1	-2	-3%	2	7.9µM*	6.3µM*
NS(=O)(=O)c1cccc2c1c([N+](=O)[O-])cc1[nH]c(=O)c(=O)[nH]c12	.	.	.	-8%	-11%
O=C1c2cccc3cccc(c23)C(=O)N1CCN1CCN(C(=S)Nc2ccc(Cl)cc2)CC1	7	-4%	2	2.8µM*	-7%
O=c1[nH]nc(-c2n[nH]c(=O)o2)o1	-8	.	0	.	.
O=C(COc1ccc(Br)cc1F)NC1CC1	1	.	11	.	.
CN1c2ccccc2C(O)=C(C(=S)Nc2ccccc2)S1(=O)=O	2	-7%	-13	?	?
Cc1ccccc1/C=N/n1c(C2CCCCC2)n[nH]c1=S	-7	.	0	16µM*	?
COc1ccccc1NS(=O)(=O)c1cc(NC(=O)c2ccc(Cl)nc2)ccc1Cl	?	-14%	-27	16%	20µM*
Cc1cccc(C)c1NC(=O)c1nc(S(=O)(=O)Cc2ccccc2)ncc1Cl	-11	.	-1	10µM*	5µM*
SMILES	Six1-Eya2 inh	PKM2 activator	CtBP-E1A blk	RORgamma inh	Gal4-VP16 FLuc
COC(=O)N1C(=O)[C@](Cc2ccccc2)(c2ccccc2)N1C(=O)OC	-2	-5%	0	12%	-3%
COc1ccc(/C=C2\SC(=S)N(CC(=O)Nc3nnc(C)s3)C2=O)cc1	2	-9%	6	-3%	-13%
O=C(COC(=O)C1CCN(c2ccc(C(F)(F)F)cn2)CC1)NCc1ccccc1	10	.	.	.	.
Cc1c(CCO)c(=O)[nH]n1C(=O)c1ccc(F)cc1	-1	1%	5	10µM*	11µM*
Cc1cc(C)cc(NC(=S)NCC2CCCO2)c1 (stereo not drawn)	5	-5%	-1	11µM*	35µM*
Cc1ccc(N2C(=N)/C(=C3/Nc4ccccc4S3)C(c3ccccc3)C2=O)cc1 (stereo not drawn)	-2	-14%	-1	-18%	-8%
CCOC(=O)N1CCN(C(=S)NC(=O)c2ccnn2C)CC1	1	1%	1	?	32µM*
CC[C@@H](C)[C@H](CN[C@H](CNC)C(C)C)NC[C@@H](C)c1ccc(CC(C)C)cc1	-1	0%	-7	10µM*	?

From PubChem
